Bioassay records (PubChem BioAssay)
An excerpt weighted towards active compounds, which were near 7.3% of everything screened.
Rab9 promoter act: activators of Rab9 promoter; Huh7 Rab9 promoter-luciferase reporter, luminescence, 24 h; Potency, µM (doses to about 9.22 µM), inactives show at the highest dose activation, negative = inhibition, most hits filed as activators; 320,000 tested, 2.8% active; note: % of control where 0% means no effect; nearly all actives have a fitted effect of over 60% in size
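Promoter activation is measured as luciferase luminescence in Huh7 cells stably transfected with a Rab9 promoter–luciferase construct, following 24 h compound exposure at 37 °C and 10 min reagent incubation at ambient temperature.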
SMN2 splice up: enhancers of SMN2 splice variant expression; 210,000 tested, 2.8% active; HEK293 SMN2-luciferase splicing reporter, luminescence, 30-36 h; Potency, µM (doses to about 46.1 µM), for inactives: top-dose activity change, positive = activation, hits mostly activators; note: % of control where 0% means no effect; nearly all actives have a fitted effect of over 55% in size
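HEK293 cells carry an SMN2 […]–luciferase reporter in which exon 7 inclusion puts luciferase in frame. Cells were plated 10-12 h before compound addition, then incubated 30-36 h at 37C. ONE-Glo luminescence was read; sodium butyrate at 4.5 mM final served as control.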
uPA generation: cell surface uPA generation inhibition; cell surface uPA generation assay, qHTS; AID 540303; Potency, µM (doses to about 38.3 µM), for inactives: top-dose activity change, negative = inhibition, hits mostly inhibitors; 330,000 tested, 0.31% active; active = well fitted inhibition curve with a large enough effect; inconclusive = small, poorly fitted or top-dose-only effect; inactive = no such curve, though single readings can be large or run the other way; tested in mouse RAW 264.7 cells; note: % is set by controls: 0 for no effect and ±100 for the full control effect; nearly all actives have a fitted effect of over 55% in size
FLuc counter: counter-screen for miR-21 project: firefly luciferase inhibitors or activators | purified FLuc, Km substrates, luminescence inhibition | Potency, µM (top dose mostly 57.5 µM), without a hit: top-dose activity change, negative = inhibition, hits mostly inhibitors | 360,000 tested, 6.9% active | AID 588342;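 note: plate controls were vehicle for no effect and reference inhibitor for full effect; nearly all actives have a fitted effect of over 55% in size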
Target sequence (P08659 whole entry, looked up): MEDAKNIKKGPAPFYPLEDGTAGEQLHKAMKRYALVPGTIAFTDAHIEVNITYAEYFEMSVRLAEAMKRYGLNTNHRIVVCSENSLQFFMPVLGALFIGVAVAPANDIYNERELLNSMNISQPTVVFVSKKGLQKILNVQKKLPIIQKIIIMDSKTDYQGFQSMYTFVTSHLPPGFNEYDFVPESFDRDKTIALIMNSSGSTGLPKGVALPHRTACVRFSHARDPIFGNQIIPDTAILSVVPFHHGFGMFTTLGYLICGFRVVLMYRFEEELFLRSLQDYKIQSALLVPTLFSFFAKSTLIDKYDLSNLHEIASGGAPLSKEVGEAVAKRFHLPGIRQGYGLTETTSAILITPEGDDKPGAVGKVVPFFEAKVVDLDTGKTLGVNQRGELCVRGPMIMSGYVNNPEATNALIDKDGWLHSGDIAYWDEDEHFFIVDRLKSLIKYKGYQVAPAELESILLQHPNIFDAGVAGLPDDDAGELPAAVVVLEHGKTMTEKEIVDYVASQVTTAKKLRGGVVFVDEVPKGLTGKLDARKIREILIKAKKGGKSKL
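Purified P. pyralis luciferase, 10 nM final, with Km-level 10 uM D-luciferin and 10 uM ATP in 50 mM Tris acetate pH 7.5, 10 mM Mg acetate, 0.01% Tween-20, 0.05% BSA; 6-point qHTS titration about 60 µM downward; luminescence read.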
NPC1 promoter act: activators of NPC1 promoter; Huh7 NPC1 promoter luciferase reporter, 24 h; Potency, µM (top dose mostly 9.22 µM), without a hit: top-dose activation, actives largely listed as activators; 320,000 tested, 2.4% active; AID 485313; note: % of control where 0% means no effect; nearly all actives have a fitted effect of over 60% in size
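Huh7 cells stably carrying NPC1 promoter–luciferase, plated in Opti-MEM with 10% FBS for 2 h, were exposed to compound in DMSO for 24 h at 37 °C; luciferase reagent was added for 10 min and luminescence read.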
ELG1 genotoxic: induces genotoxicity in HEK293T cells with luciferase-tagged ELG1; HEK293T ELG1-luciferase reporter, luminescence, 16 h; 330,000 tested, 1.3% active; AID 504466; Potency, µM (top dose mostly 46 µM), for the others: at the highest dose activity change, positive = activation, most hits filed as activators; note: % of control where 0% means no effect; nearly all actives have a fitted effect of over 60% in size
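Step 1: seed 2,000 HEK293T ELG1-luciferase cells per well. Step 2: add compound or DMSO, incubate 16 hr at 37 °C. Step 3: ONE-Glo, 30 min at room temperature, read luminescence.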
Starred values were filed as active, the others as inactive; u = inconclusive; x = no result given; [ ] = another dose, or the depositor's remark. Unless noted, calls come from the whole dose curve; as a rule, active = well fitted curve in the direction sought with a large enough effect; inconclusive = small, poorly fitted or top-dose-only effect, or another doubt; inactive = no such curve, though single readings can be large; an effect the other way counts as inactive or inconclusive. Potency is the fitted concentration of half-maximal effect.

SMILES	Rab9 promoter act	SMN2 splice up	uPA generation	FLuc counter	NPC1 promoter act	ELG1 genotoxic
COc1cc(NC(=S)NC(=O)C(C)C)ccc1NC(=O)c1cc2ccccc2o1	20.7%	-19.3%	-4.5%	-0.9%	-0.1%	-2.8%
O=C(Cc1c(F)cccc1Cl)Nc1nc2ccccc2s1	u	-6.0%	1.3%	26.9µM*	19.7%	8.5%
CCCN1C(=O)c2ccc(C(=O)NC3=NCCS3)cc2C1=O	2.6%	1.7%	4.3%	u	-2.3%	-0.8%
CC(=O)Nc1cc(NC(C)=O)cc(-c2nc3ccccc3[nH]2)c1	-3.0%	16.0%	2.4%	-16.9%	-7.7%	2.9%
COCCNC(=O)CSc1nnc(NC(=O)Nc2ccc(C)cc2)s1	x	x	x	12µM*	x	x
O=C(NCc1ccccc1)c1cccc(COc2cccc(Cl)c2)c1	u	18.6%	-0.5%	-12.1%	u	1.3%
Nc1ccc(-c2cnc3ccccc3n2)cc1	x	x	-6.2%	x	x	x
COc1ccc(C)cc1NC(=O)Cn1c(=O)n(Cc2nc(C)no2)c(=O)c2ccccc21	x	x	x	-0.4%	x	x
COc1ccc(/C=N/NC(=S)Nc2cccc(C(=O)O)c2)cc1OC	-0.7%	2.0%	-9.4%	5.36µM*	1.1%	2.8%
CCOC(=O)Cn1c(=O)oc2cc(S(=O)(=O)N3CCN(c4cccc(C)c4)C(C)C3)ccc21 (centres undefined)	x	5.4%	x	0.5%	x	x
COc1ccc(-c2nc3c(C#N)c[nH]n3c2NC2CCCCC2)cc1	x	x	x	-10.1%	x	x
O=C(O)COc1ccccc1/C=N/NC(=O)CSc1nnc(SCc2ccc(Cl)cc2)s1	5.4%	x	-3.4%	9.53µM*	13.5%	-3.1%
CSCCC(NC(N)=O)C(=O)Nc1ccc(F)c(Cl)c1 (centres undefined)	-0.1%	x	-2.2%	-0.9%	0.9%	-0.3%
O=C(NCc1ccco1)c1cc(-c2cccc(Cl)c2)on1	24.4%	-6.3%	x	-4.3%	24.2%	u
O=C(CNC(=O)c1ccccc1F)c1ccccc1	0.447µM*	x	u	3.38µM*	0.447µM*	4.11µM*
Cn1c(SCc2ccc(F)cc2)nnc1-c1cnccn1	27.5%	x	-7.4%	-18.0%	23.5%	10.2%
Cc1csc(N/N=C/c2c(F)cccc2Cl)n1	6.3%	x	8.3%	13.5µM*	0.2%	u
Cc1ccc(NC(=O)CN2CCCCCC2)c(Br)c1	3.98µM*	10.6%	4.5%	12µM*	3.98µM*	u
Cc1ccc(-n2cc(C(=O)c3ccc(F)cc3)nn2)cc1Cl	0.501µM*	7.08µM*	-6.9%	0.239µM*	0.501µM*	u
CC(C)(C)n1cnc2cc(NC(=O)c3cccs3)ccc21	1.26µM*	12.6µM*	-15.0%	7.57µM*	2.51µM*	u
CC(C)c1ccc(/C=N\NC(=O)c2ccc(Cn3cccn3)o2)cc1	11.1%	25.2%	-5.8%	1.35µM*	u	9.6%
COC(=O)c1ccc(COc2ccccc2OC)o1	3.5%	x	7.7%	u	1.3%	5.6%
Cc1occc1C(=O)N/N=C/c1cccc2ccccc12	2.24µM*	x	-2.8%	5.36µM*	u	7.3µM*
C/C(=N\NC(=O)c1ccc(Cl)cc1)c1cccs1	0.316µM*	3.55µM*	-13.1%	2.69µM*	0.562µM*	2.31µM*
O=C(/C=C/c1ccccc1Cl)OCC(=O)c1ccc[nH]1	2.3%	x	-28.0%	9.53µM*	11.4%	6.3%
SMILES	Rab9 promoter act	SMN2 splice up	uPA generation	FLuc counter	NPC1 promoter act	ELG1 genotoxic
O=C(NNC(=O)c1ccccn1)c1ccc(OC(F)F)cc1	x	x	-11.0%	x	x	u
COc1ccc(-c2cn3c(n2)sc2cc(C(=O)Nc4ccc(C)c(Cl)c4)ccc23)cc1	x	x	x	-15.7%	x	x
O=C(/C=C/c1ccc(F)cc1)c1ccccc1Br	-3.7%	-7.5%	-7.0%	19µM*	-2.6%	-15.3%
COc1ccc(OC)c(-n2c(=O)[nH]c3cc(C(=O)NCCc4ccc(OC)c(OC)c4)ccc3c2=O)c1	x	5.3%	x	-1.6%	x	x
Cc1ccc(NC(=O)Cc2ncon2)cc1Cl	17.0%	x	-9.1%	15.1µM*	7.7%	5.1%
Cc1cc(F)ccc1NC(=O)CCn1nc(C)c(S(=O)(=O)N2CCCCC2)c1C	x	x	x	-4.9%	x	x
Cn1cccc1C(=O)NC(=O)COC(=O)CC12CC3CC(CC(C3)C1)C2	-3.8%	-7.4%	3.2%	16.9µM*	1.0%	5.8%
O=C1NC2(C=Cc3c(ccc4ccccc34)O2)Oc2ccccc21 (centres undefined)	28.4%	-4.6%	-5.6%	6.01µM*	u	15.4%
N#Cc1cccc(N=c2ssnc2Cl)c1	-4.2%	-18.0%	3.1%	19µM*	0.8%	-0.3%
COc1cccc(S(=O)(=O)NCC(=O)Nc2ccc(C(C)(C)C)cc2)c1	-2.9%	-17.2%	3.1%	u	0.4%	-5.0%
Cc1nnc2ccc(-c3cccc(NC(=O)c4ccco4)c3)nn12	-0.1%	u	-2.1%	-13.1%	-1.5%	4.1%
COc1ccc(CCNC(=O)Cn2nnc(-c3ccc(Cl)cc3)n2)cc1OC	x	x	x	-3.2%	x	x
O=c1sc(N2CCN(c3ccccc3F)CC2)nc2ccsc12	0.794µM*	12.6µM*	0.5%	2.69µM*	1.41µM*	7.31µM*
C/C=C/CSc1nc2c(c(=O)[nH]c(=O)n2C)n1Cc1ccc(C)cc1	0.0%	-3.3%	-9.3%	2.0%	0.3%	20.6µM*
CCCCc1nc2c(c3c1C[C@H](C)OC3)CN(S(=O)(=O)c1ccccc1C(=O)OC)CC2	x	2.3%[9.22 µM]	x	x	x	x
O=c1n(Cc2ccccc2Cl)nc2n1-c1ccccc1SC2	3.55µM*	x	-7.7%	23.9µM*	u	u
O=C(/C=C/c1ccccc1[N+](=O)[O-])Nc1cccc(S(=O)(=O)NC2=NCCCCC2)c1	x	x	-18.9%	x	x	0.1%
COC(=O)c1ccccc1NC(=O)Nc1ncccc1C	-7.4%	2.5%	11.6%	-0.7%	-2.6%	0.4%
CSCCC(NC(=O)OC(C)(C)C)C(=O)Oc1ccc2c(=O)c(-c3ccc4c(c3)OCCO4)coc2c1 (centres undefined)	0.794µM*	17.8µM*	-7.6%	10.7µM*	1.41µM*	u
Cc1cccc(NC(=O)CN2CCN(C(=O)C3CCCO3)CC2)c1C (centres undefined)	-2.0%	x	-5.8%	1.4%	2.4%	1.8%
CCOC(=O)c1ccc(NC(=O)N2CCc3ccccc3C2)cc1	17.6%	x	4.4%	u	-0.7%	12.6%
Cc1cc(NC(=O)c2ccccc2[N+](=O)[O-])ccc1Br	u	26.5%	-6.7%	16.9µM*	28.5%	u
Oc1cc2c(cc1O)[C@@H](c1ccccc1)CNCC2	-3.2%	-29.5%	11.6%	4.78µM*	-0.3%	-2.4%
N#Cc1c(/N=C/c2ccc(Br)s2)sc2c1CCC2	u	7.94µM*	-4.4%	1.9µM*	u	u
